G9a inh: inhibitors of human histone lysine methyltransferase G9a; Q96KQ7; G9a H3K9 monomethylation, AlphaScreen, 2 h; Potency, µM (highest dose often 102 µM), actives largely listed as inhibitors; actives 8.8% (n = 350,000); AID 504332; further: nearly all actives have a fitted effect of over 75% in size
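Signal arises when biotinylated H3K9 peptide, once monomethylated, bridges streptavidin donor and antibody-captured acceptor beads. Enzyme at 20 nM was preincubated 15 min with test compounds; peptide 500 nM and SAM 20 uM then reacted for 2 h.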
VDR inh: inhibitors of human vitamin D receptor. AID 504847. actives 0.93% (n = 400,000). Potency, µM, usual class: inhibitors. VDR-SRC2-3 peptide fluorescence polarization, 2 h. P11473
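Fluorescence polarization assay measuring small-molecule disruption of VDR binding to the coregulator peptide SRC2-3. Compounds were pin-transferred (23 nl) into the reagent mix and incubated 2 h at room temperature before reading.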
Sfp PPTase inh: inhibitors of Bacillus subtilis Sfp phosphopantetheinyl transferase | Biochemical Sfp PPTase activity, qHTS | Potency, µM, actives largely listed as inhibitors | actives 3.5% (n = 310,000) | AID 1490;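 further: the enzyme is Sfp with the accession as filed and its product quenches rhodamine fluorescence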
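Sfp 15 nM + cpd, 15 min RT; start w/ rhodamine-CoA 5 uM, BHQ-2-YbbR 12.5 uM (final); 50 mM Hepes pH 7.6, 10 mM MgCl2, 0.01% NP-40, 0.01% BSA; read 525/598 nm at 0 and 30 min.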
GRP78 ERSR act: inducers of ER stress response in human glioma cells. U87-MG GRP78 promoter luciferase reporter, 16 h. Potency, µM, usual class: activators. actives 0.02% (n = 420,000). AID 602332; further: series mostly up to about 76 µM; nearly all actives have a fitted effect of over 35% in size
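ERSR induction read as luciferase luminescence (Bright-Glo, 10 min at room temperature) in stably transfected human U87-MG glioma cells exposed to compounds for 16 h, using GRP78 as sensor.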
ALOX12 inh: ALOX12 (human) lipoxygenase inhibition; purified 12hLO, xylenol orange hydroperoxide absorbance; Potency, µM (top dose mostly 108 µM), hits mostly inhibitors; AID 1671190; actives 1.1% (n = 580,000)
Target sequence (P18054 whole entry, looked up): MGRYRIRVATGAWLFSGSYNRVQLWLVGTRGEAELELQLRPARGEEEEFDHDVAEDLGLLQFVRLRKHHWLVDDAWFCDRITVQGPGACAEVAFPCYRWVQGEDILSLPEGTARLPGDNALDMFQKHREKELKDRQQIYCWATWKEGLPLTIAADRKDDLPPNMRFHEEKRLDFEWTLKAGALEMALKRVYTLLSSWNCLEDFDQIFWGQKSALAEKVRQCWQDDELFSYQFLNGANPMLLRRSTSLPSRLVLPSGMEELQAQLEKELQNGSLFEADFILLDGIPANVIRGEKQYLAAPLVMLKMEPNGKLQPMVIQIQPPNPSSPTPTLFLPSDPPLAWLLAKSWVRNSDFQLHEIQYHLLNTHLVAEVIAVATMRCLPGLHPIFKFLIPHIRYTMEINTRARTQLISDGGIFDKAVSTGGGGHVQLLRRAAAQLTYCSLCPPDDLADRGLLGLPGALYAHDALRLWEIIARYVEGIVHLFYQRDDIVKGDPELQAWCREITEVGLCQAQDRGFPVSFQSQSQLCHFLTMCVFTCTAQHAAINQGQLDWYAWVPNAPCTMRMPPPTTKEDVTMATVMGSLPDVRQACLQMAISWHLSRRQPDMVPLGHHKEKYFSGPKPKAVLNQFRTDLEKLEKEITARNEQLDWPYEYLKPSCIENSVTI
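Hydroperoxide product was detected by ferrous iron/xylenol orange as the 573 to 405 nm absorbance ratio. Arachidonic acid at 40 uM (final) was turned over for 30 min at room temperature by 150 nM human 12hLO, pH 7.0 Hepes buffer, after 15 min compound preincubation.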
Hits are given with their value; . = inactive; ? = inconclusive; / = not tested or not shown; ! = not active in a repeat; [ ] = dose if it differs, or a comment. The full list was thinned out, with hits kept by preference. The call rests on the fitted dose curve; in most records, active means well fitted curve in the direction sought with a large enough effect; inconclusive means small, poorly fitted or top-dose-only effect, or another doubt; inactive means no such curve, though single readings can be large; an effect the other way counts as inactive or inconclusive.

SMILES	G9a inh	VDR inh	Sfp PPTase inh	GRP78 ERSR act	ALOX12 inh
N#Cc1c(-c2ccccc2)cc(-c2cccs2)nc1SCC(O)CS(=O)Cc1ccccc1 (centres undefined)	/	/	/	/	.
COc1ccccc1OC1=NS(=O)(=O)c2ccccc21	45µM	.	.	.	?
CCOC(=O)c1ccc(S(=O)(=O)N2CCC(C(=O)NCCc3ccccn3)CC2)cc1	/	/	/	/	.
CN1CCCC1CNC(=O)Cc1cn(C)c2ccccc12 (centres undefined)	/	/	/	/	.
O=C(COC(=O)c1nc(Cl)ccc1Cl)Nc1ccc(Cl)cn1	.[12.7 µM]	.	/	.	?
O=[N+]([O-])c1ccc(CSc2ccc(S(=O)(=O)N3CCOCC3)cn2)cc1	20µM	.	/	.	.
COc1ccc(NC(=S)N2CCC(Cc3ccccc3)CC2)cc1OC	70.8µM	.	.	.	?
Cc1ccc(C23CC4CC(CC(C(=O)Nc5ccc(Cl)c(Cl)c5)(C4)C2)C3)cc1	/	/	/	/	.
CCCCN=C(NNc1ccc(Br)cc1)C(=O)OCC	11µM	.	.	.	?
S=C(NCc1ccccc1)N/N=C/c1c2ccccc2c(Cl)c2ccccc12	/	/	/	/	18µM
CC(C)(C)c1ccc(-c2nc(C3CC(=O)N(c4ccc(F)cc4)C3)no2)cc1 (centres undefined)	/	/	/	/	.
Cc1[nH]c2ccc(-c3n[nH]c(=S)n3Cc3ccccc3)cc2c1C	7.9µM	.	.	.	?
CCOc1ccc(C(C)=O)cc1N1C(=O)C2C3C=CC(C3)C2C1=O (centres undefined)	.[12.7 µM]	.	.	.	.
COc1ccc(C(CNC(=O)C(=O)Nc2ccc3c(c2)OCO3)N2CCN(C)CC2)cc1 (centres undefined)	.	.	/	.	?
COc1cc(-c2nc(C)c(C(C)=O)n2O)ccc1OCC(=O)Nc1ccc(F)cc1	.	.	.	.	.
CCOC(=O)c1ccc2c(c1)[C@@H]1C=CC[C@@H]1[C@H](c1cccc(OC)c1OC)N2	.	.	/	.	?
CC1(C)C2CCC(C2)C1(C)NC(=O)CN1CCOCC1 (centres undefined)	10µM	.	.	.	?
COC(=O)c1ccc2nc(NC(=O)CN3C(=O)CCC3=O)sc2c1	.[2.33 µM]	.	28.2µM	.	.
CC1(C)Cc2c(c(N3CCOCC3)nc3sc4c(NCc5ccco5)nnnc4c23)CS1	18µM	.	?	.	.
Cc1ccc(-n2[nH]c3c4c(ccc3c2=O)C(=O)c2ccccc2C4=O)cc1	2.82µM	.	.	.	.
Cc1nc(CSc2ccccc2C(=O)N2CC=C(c3ccccc3)CC2)cs1	/	/	/	/	.
O=C(c1ccccc1F)N1CCN(Cc2ccccc2F)CC1	2.5µM	.	.	.	?
COc1cccc(-c2nc(-c3ccc(Br)cc3)no2)c1OC	/	/	/	/	.
CCOc1ccc(N(C(C)C(=O)NN=C2CCCCCCC2)S(C)(=O)=O)cc1 (centres undefined)	.	.	.	.	.
NCCOB(c1ccccc1)c1ccccc1	.[2.33 µM]	14.1µM	56.2µM!	.	?
SMILES	G9a inh	VDR inh	Sfp PPTase inh	GRP78 ERSR act	ALOX12 inh
CC(=O)C1=C(C)NC(SCC(N)=O)=C(C#N)C1CC(C)C (centres undefined)	7.08µM	79.4µM	.	.	.
COc1ccc(OC)c(CNc2ncc(-c3cccc([N+](=O)[O-])c3)n2C)c1	28.2µM	.	?	.	.
O=C(NCc1ccco1)c1cc(NS(=O)(=O)c2cccc([N+](=O)[O-])c2)ccc1O	50µM	.	.	.	?
CCN1CCN(c2nc3ccccc3nc2C(C#N)S(=O)(=O)c2cccc(C)c2)CC1 (centres undefined)	/	/	/	/	14µM
COc1cccc(C(=O)Nc2cc3c(cc2N2CCOCC2)n(C)c(=O)n3C)c1	20µM	.	.	.	.
COc1ccc(CNCCc2ccccc2)cc1OCC(N)=O	/	.	.	.	.
COc1ccccc1N1CCN(C(=O)c2sc3nc(-c4ccc(F)cc4)cn3c2C)CC1	28µM	.	.	.	.
NC1CC(c2cc(N3CCN(c4nnc(C(F)(F)F)s4)CC3)ncn2)C1 (centres undefined)	/	/	/	/	.
CC(=O)N1CCC(C(=O)NC(c2cccs2)C(C)C)CC1 (centres undefined)	/	/	/	/	.
CC(C)(C)N1C(=O)Cc2c1nc(N)c1c(N)nc(N3CCCCC3CO)c(C#N)c21 (centres undefined)	7.9µM	?	.	.	/
CCCSc1nc2c(c(=O)n(C)c(=O)n2C)n1Cc1ccccc1Cl	/	/	/	/	.
Oc1ccc2oc3c(c2c1/C=N/n1cnnc1)CCCC3	?	.	.	.	?
COc1ccc(N2C(=O)[C@@H]3[C@H](C2=O)[C@H](C(C)=O)N2c4ccccc4C=C[C@@H]32)cc1	8.9µM	.	.	.	?
CC1=C[C@@H](CN2CCN(c3ccccn3)CC2)[C@H](C(C)C)C[C@H]1Cc1nnc(-c2cncn2C)o1	/	/	/	/	.
OC(C#CCN1CCCC1)(c1ccccc1)c1cccnc1 (centres undefined)	8.9µM	.	?	.	?
Cc1cc(/C=C\c2nc(O)c([N+](=O)[O-])c(=O)[nH]2)c(C)n1-c1ccccc1	50µM	.	.	.	?
O=C1c2oc3ccccc3c(=O)c2C(c2cccs2)N1CCCN1CCOCC1 (centres undefined)	39.8µM	.	?	.	.
O=C(O)c1c(Cl)c(Cl)c(Cl)c(Cl)c1C(=O)N1CCOCC1	.	.	?	.	11µM
COc1ccc(N2CCN(c3nc4cc(C)ccc4cc3C=O)CC2)cc1	25µM	.	.	.	.
COc1ccccc1CN1CCN(C(=O)c2ccncc2)CC1	?	.	?	.	?
COc1ccc(-n2c(C)c3c(OC)cccc(=O)c3c2C)cc1	?	.	.	.	?
COC(=O)c1ccccc1	/	/	/	/	.
O=C(O)CCc1ccc(-c2cccs2)n1NC(=O)c1ccco1	.	.	.	.	.
Oc1ccc2ccccc2c1N=Nc1ccccc1F	2.2µM	.	.	.	.
CCCC(=O)NCc1nnnn1-c1ccc(OCC)cc1	/	/	/	/	.
SMILES	G9a inh	VDR inh	Sfp PPTase inh	GRP78 ERSR act	ALOX12 inh
CSc1ccc(-c2ccco2)nn1	31.6µM	.	31.6µM	.	.
Cc1cc(C)nc(NS(=O)(=O)c2ccc(NC(=O)Cn3c(=O)oc4ccccc43)cc2)n1	79µM	.	.	.	.
CCOC(=O)c1c(C)n(-c2ccc(C)cc2)c2ccc(O)c(CN(C)C)c12	45µM	.	?	.	?
CCOc1ccccc1/C=N/n1c(COc2ccccc2)n[nH]c1=S	14µM	.	35µM	.	?
O=C(O)c1ccccc1CSc1ncccc1C(=O)O	20µM	.	45µM	.	.
COc1cc(/C=C2\C(=N)N3N=CSC3=NC2=O)ccc1OS(=O)(=O)c1ccccc1	?	79.4µM	.	.	.
CCC(c1nnnn1Cc1ccco1)N(Cc1ccccc1OC)Cc1cc2cc(C)ccc2[nH]c1=O (centres undefined)	.	.	.	.	?
